Results taken from PubChem BioAssay AID588477 (NMMLSC, 2011).
The source made the active and inactive calls.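 Rule for the calls: active = valid curve fit with half-effect dose at most 10 µM and total binding change across doses of 30 points or more; inactive = the rest.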

Assay: inhibitors of Bodipy-GTP binding across eight GTPases, SAR follow-up, selectivity assay for Cdc42 probe extension project, biochemical, round 1 SAR, Mg buffer, multiplex flow cytometry (AID 588477)
Settings: GST-GTPase beads, Ras constitutively active; series mostly up to 100 µM

Compound	outcome
COc1ccc(C2CC(c3ccccc3)=NN2c2ccc(S(N)(=O)=O)cc2)cc1 (stereo not drawn)	inactive
NS(=O)(=O)c1ccc(N2N=C(c3ccccc3)CC2c2ccccc2)cc1 (stereo not drawn)	inactive
O=C(C#Cc1ccccc1)c1cccc([N+](=O)[O-])c1	inactive
